From PubChem BioAssay (NCI)
The panel holds about 83,000 compounds, 20% with a hit somewhere; the sample as a whole holds those more often.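 Note: values are percent growth. 100 is the growth of untreated cells, values between 100 and 0 indicate rising inhibition; between -100 and 0 indicates cell death.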 Unmarked numbers belong to inactive results. Active and inactive are the calls of the source. How the source made its calls: active means growth percent below 10; inactive means the rest.

Tests used:
Assay in all cases: NCI-60 one-dose screen, 48 h (100 = growth as untreated, 0 = no growth, -100 = all killed)
SK-MEL-2 melanoma = settings: 10 µM
EKVX NSCLC = settings: 10 µM
SN12C renal = settings: 10 µM
UO-31 renal = settings: 10 µM
TK-10 renal = settings: 10 µM unless noted
ACHN renal = settings: 10 µM
CAKI-1 renal = settings: 10 µM
A498 renal = settings: 10 µM
CCRF-CEM leukemia = settings: 10 µM
MOLT-4 leukemia = settings: 10 µM

| SMILES | growth (SK-MEL-2 melanoma) | growth (EKVX NSCLC) [%] | growth (SN12C renal) [%] | growth (UO-31 renal) | growth (TK-10 renal) | growth (ACHN renal) [%] | growth (CAKI-1 renal) | growth (A498 renal) [%] | growth (CCRF-CEM leukemia) | growth (MOLT-4 leukemia) |
| --- | --- | --- | --- | --- | --- | --- | --- | --- | --- | --- |
| COc1ccc(OC)c(/C=C2\CCc3ccccc3C2=O)c1 | 43.1% | 50 | 61.7 | 61.1% | 89.5% | 52.7 | 39.1% | 20.2 | 28.3% | 23% |
| C#C[C@H]1CCCCCC1O (some centres undefined) | 101% | 104 | 101 | 97.1% | 109% | 116 | 101% | 99.3 | 97.1% | 98.4% |
| CC(C)OC(=O)c1cc(NC(=S)OC(C)C)ccc1Cl | 96.4% | 85.8 | 93 | 80.2% | 86.1% | 98.7 | 53.6% |  | 88.8% | 75.7% |
| CC1=C(/C=C/C(C)=C/C=C/C(C)=C/CO)C(C)(C)CCC1 | 107% | 108 | 104 | 87.3% | 111% | 106 | 88.6% | 98 |  | 97.9% |
| CCOC(=O)c1cc2cccc(OC)c2oc1=O | 74.9% | 107 | 107 | 105% | 110% | 117 | 132% |  | 91.7% | 89.9% |
| COc1cc(/C=N\Nc2ccccc2)ccc1OC(=O)c1ccccc1 | 64.3% | 66.1 | 79.4 | 21.5% | 96.2% | 45.2 | 40.3% |  | 37.4% | 38.5% |
| Clc1ccc(-c2n[nH]c3c2Cc2ccccc2-3)cc1Cl | 99.6% | 86.3 | 94.1 | 72.4% | 101% | 100 |  | 110 | 89.2% | 91.4% |
| C#Cc1cccc(NC(=O)c2ccc(Cl)cc2Cl)c1 | 98.6% | 91.3 | 95.7 | 91.7% | 106% | 93.5 |  | 102 | 88.2% | 82.1% |
| CCCC(=O)Nc1ccc2c(c1)CN1C(=O)c3ccccc3C1=N2 | 100% | 108 | 100 | 86.1% | 96.4% | 111 | 97.2% |  | 99.6% | 98.4% |
| COc1cc(-c2ccc(NC(=O)NC3CC3)c(OC)c2)ccc1NC(=O)NC1CC1 | 96.3% | 94.6 | 91.6 | 46.5% | 99.6% | 63.8 |  | 59.3 | 47.8% | 38.1% |
| Oc1ccc(Cc2ccccc2)c2cccnc12 | 12.1% | 28.3 | 20.5 | -14.4% (active) | 9.22% (active) | 11.5 | -6.16% (active) |  | 1.19% (active) | 3.7% (active) |
| O=C1C[C@H](c2ccccc2)[C@H](c2ccccc2)C1 | 93% | 106 | 98.7 | 81.9% | 94.2% | 102 | 89.7% |  | 95.1% | 94.9% |
| O=c1cc2oc3cc(O)c(O)cc3c(-c3ccccc3O)c-2cc1O | 110% | 84 | 66.4 | 34.9% | 108% | 24 |  | 48 | 11% | 63.8% |
| COc1cc2c(cc1O)CC[C@@H]1C2CC[C@@]2(C)C1CC[C@@H]2O (some centres undefined) | 71.1% | 37.9 | 53.2 | 41.8% | 63% | 61.9 | 33.7% |  | 8.85% (active) | 31.8% |
| CC1CCCC(CC(N)=O)CC1 (centres undefined) | 109% | 107 | 107 | 91% | 94.2% | 103 | 93.4% |  | 90.4% | 101% |
| Cn1cnc2nc(Cl)nc(Cl)c21 | -23.4% (active) | 104 | 22.4 | 45.2% | 4.15% (active) | 29.4 | -61.6% (active) |  |  | 35.8% |

| SMILES | growth (SK-MEL-2 melanoma) | growth (EKVX NSCLC) [%] | growth (SN12C renal) [%] | growth (UO-31 renal) | growth (TK-10 renal) | growth (ACHN renal) [%] | growth (CAKI-1 renal) | growth (A498 renal) [%] | growth (CCRF-CEM leukemia) | growth (MOLT-4 leukemia) |
| --- | --- | --- | --- | --- | --- | --- | --- | --- | --- | --- |
| CN(C)c1ccc(S(=O)(=O)O)cc1 | 86.2% | 107 | 105 | 87.9% | 89.2% | 93.9 | 105% |  | 95.9% | 107% |
| c1ncc2[nH]cnc2n1 | 84.6% | 126 | 97.1 | 83.5% | 103% | 95.1 | 94.8% |  | 88.7% | 80.8% |
| CCOC(=O)CCCS(C)(=O)=O | 90.7% | 113 | 97.4 | 90.5% | 102% | 104 | 117% |  | 113% | 96.5% |
| N/N=C(/Cc1ccccc1)NNC(N)=S | 104% | 91.9 | 104 | 81.4% | 118% | 104 | 96.4% |  | 93.8% | 98.4% |
| S=c1[nH]ccn1-c1ccccc1Cl | 118% | 112 | 116 | 94.2% | 128% | 101 |  | 101 | 96.6% | 97.4% |
| Nc1nc(N)c(N=Nc2ccc(C(=O)O)cc2)c(N)n1 | 97.1% | 100 | 91.4 | 53.6% | 130% | 103 |  | 96.2 | 102% | 102% |
| OCc1ccc(-c2ccc(-c3ccc(CO)s3)o2)s1 | 79.7% | 99.9 | 55.7 | 41.4% | -20.9% (active) | 63.7 | -54.3% (active) |  | 41.5% | 33.1% |
| CO[C@H]1C[C@@H]2CC[C@@H](C)[C@@](O)(O2)C(=O)C(=O)N2CCCC[C@H]2C(=O)O[C@H]([C@H](C)C[C@@H]2CC[C@@H](O)[C@H](OC)C2)CC(=O)[C@H](C)C=C(C)[C@@H](O)[C@@H](OC)C(=O)[C@H](C)C[C@H](C)/C=C/C=C/C=C1C | 75.8% | 36.5 | 74.2 | 26.3% | 71.7% | 59.3 | 52.2% |  | 30.6% | 37.4% |
| CCOC(=O)/C(=C/c1ccc(OC)cc1)N(CC)CC | 103% | 106 | 102 | 92.9% | 107% | 113 | 103% |  | 100% | 99% |
| N#CC1(Nc2ccc3c4c(cccc24)CC3)CCCCC1 | 90.3% | 102 | 92.7 | 55.6% | 102% | 101 | 74.8% |  | 59% | 70.1% |
| Cc1c(C(=O)O)c(=O)n(-c2ccccc2)n1C | 116% | 103 | 105 | 89.6% | 123% | 109 | 98.3% |  | 108% | 113% |
| C[N+](C)=c1ccc2nc3c(cc(Nc4ccccc4)c4ccccc43)oc-2c1 | 10.9% | 90.2 | 79.9 | 59.1% | 106% | 82.1 |  | 51 | 57.8% | 38% |
| CC(=O)OCC(=O)[C@@]1(O)CC[C@H]2[C@@H]3CC[C@@H]4C[C@H](O)CC[C@]4(C)[C@H]3C(=O)C[C@@]21C | 101% | 98.4 | 102 | 96.3% | 110% | 107 | 89.4% |  | 74% | 79.8% |
| COc1cc(C2NC(=O)C(C#N)=C(Nc3cccc(C)c3)S2)ccc1O (centres undefined) | 123% | 94.9 | 90.3 | 94.8% | 106% | 101 |  | 112 | 76% | 93% |
| CC1(O)CCCCC1O (centres undefined) | 91.8% | 114 | 95.1 | 79.3% | 125% | 102 | 102% |  | 107% | 103% |
| COc1cc(CN)ccc1O | -8.32% (active) | 71.3 | 81.7 | 82.7% | 88.4% | 96 |  | 128 | 93.1% | 134% |
